Reference: ChEMBL document CHEMBL3988442, “University of Dundee, Small-Polar-MMV Screening Library” (2021)
For part of these data: Potency and affinity values are given separately.

What was measured:
Design in all cases: scale not given: direction of the effect not stated beside the values
[1] = target: Protein translocase subunit SecA (Escherichia coli (strain K12)) (UniProt P10408); assay: Assay to Identify E. coli SecA ATPase Inhibitors; type: functional; settings: 30 µM
[2] = target: T1, Ubiquitin-activating enzyme e1, putative (Leishmania donovani (strain BPK282A1)) (UniProt E9BSI1); assay: Leishmania donovani Ubiquitin Activating Enzyme (LdE1); type: functional; settings: 30 µM
T1 sequence (whole entry): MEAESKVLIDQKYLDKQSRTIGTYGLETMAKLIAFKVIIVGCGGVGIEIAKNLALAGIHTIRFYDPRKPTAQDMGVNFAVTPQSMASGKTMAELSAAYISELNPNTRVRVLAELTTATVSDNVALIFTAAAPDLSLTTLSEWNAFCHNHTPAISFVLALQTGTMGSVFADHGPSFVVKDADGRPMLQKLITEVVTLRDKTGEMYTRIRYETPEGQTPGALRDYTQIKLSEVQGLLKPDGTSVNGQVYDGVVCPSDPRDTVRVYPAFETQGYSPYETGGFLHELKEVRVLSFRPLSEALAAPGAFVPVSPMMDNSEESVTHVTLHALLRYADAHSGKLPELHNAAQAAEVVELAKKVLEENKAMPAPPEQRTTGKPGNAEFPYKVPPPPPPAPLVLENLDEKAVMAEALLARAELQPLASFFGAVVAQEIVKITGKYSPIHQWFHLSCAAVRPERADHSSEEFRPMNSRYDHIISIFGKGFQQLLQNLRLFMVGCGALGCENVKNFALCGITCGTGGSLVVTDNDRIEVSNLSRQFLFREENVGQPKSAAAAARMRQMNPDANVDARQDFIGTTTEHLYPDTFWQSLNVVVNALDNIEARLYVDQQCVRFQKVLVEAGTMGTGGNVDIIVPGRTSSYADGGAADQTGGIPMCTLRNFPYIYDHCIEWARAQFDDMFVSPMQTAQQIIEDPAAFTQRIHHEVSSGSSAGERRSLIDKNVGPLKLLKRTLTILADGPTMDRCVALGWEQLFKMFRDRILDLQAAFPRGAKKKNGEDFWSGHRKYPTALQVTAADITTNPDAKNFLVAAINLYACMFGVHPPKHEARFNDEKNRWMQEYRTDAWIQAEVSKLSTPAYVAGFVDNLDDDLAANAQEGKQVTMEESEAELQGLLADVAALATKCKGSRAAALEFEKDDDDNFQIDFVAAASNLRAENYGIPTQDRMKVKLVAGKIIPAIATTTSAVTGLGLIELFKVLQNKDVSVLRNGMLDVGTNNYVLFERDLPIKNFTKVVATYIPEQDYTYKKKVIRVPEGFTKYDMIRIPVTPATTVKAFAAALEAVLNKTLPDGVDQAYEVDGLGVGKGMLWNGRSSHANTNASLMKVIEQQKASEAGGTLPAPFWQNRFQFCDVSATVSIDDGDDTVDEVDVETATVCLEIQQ

[3] = target: Sialic acid-binding Ig-like lectin 9 (Homo sapiens) (UniProt Q9Y336); assay: Hs-Siglec9 ALPHAscreen SOP 20170721; settings: 10 µM
Sequence of Sialic acid-binding Ig-like lectin 9 (Homo sapiens) (Q9Y336 whole entry): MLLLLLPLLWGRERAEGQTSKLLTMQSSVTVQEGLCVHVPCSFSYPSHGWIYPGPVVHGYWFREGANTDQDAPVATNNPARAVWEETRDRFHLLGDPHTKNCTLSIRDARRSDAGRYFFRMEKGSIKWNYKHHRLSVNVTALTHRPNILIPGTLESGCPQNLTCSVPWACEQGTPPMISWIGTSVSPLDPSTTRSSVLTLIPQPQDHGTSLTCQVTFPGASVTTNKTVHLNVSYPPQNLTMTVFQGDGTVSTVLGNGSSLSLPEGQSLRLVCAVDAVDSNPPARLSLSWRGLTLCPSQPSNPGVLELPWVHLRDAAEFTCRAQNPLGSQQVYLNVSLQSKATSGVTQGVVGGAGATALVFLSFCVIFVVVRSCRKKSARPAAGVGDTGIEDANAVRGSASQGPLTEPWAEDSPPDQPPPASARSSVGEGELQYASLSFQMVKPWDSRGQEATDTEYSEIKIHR

Trypanosoma cruzi = assay: Trypanosoma cruzi phosphomannomutase and mannose-1-phosphate guanylyltransferase assay; type: functional; settings: 10 µM
[4] = target: T2, Arginase-2, mitochondrial (Homo sapiens) (UniProt P78540); assay: in vitro enzyme assay to detect the production of urea directly proportional to the activity of Arginase II; type: functional; settings: 33.3 µM; further: in the data most compounds retested in dose-response had high values
T2 sequence (whole entry): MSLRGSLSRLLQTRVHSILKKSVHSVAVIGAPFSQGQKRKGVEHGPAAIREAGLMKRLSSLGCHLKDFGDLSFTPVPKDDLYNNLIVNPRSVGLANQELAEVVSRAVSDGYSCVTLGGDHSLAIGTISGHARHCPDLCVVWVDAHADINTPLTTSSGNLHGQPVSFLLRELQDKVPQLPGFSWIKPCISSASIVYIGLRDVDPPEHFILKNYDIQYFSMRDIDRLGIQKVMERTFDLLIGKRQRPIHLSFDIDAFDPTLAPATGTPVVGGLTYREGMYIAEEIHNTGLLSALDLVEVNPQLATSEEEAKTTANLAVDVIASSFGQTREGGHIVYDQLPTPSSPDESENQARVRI

[5] = target: T3, Proteasome subunit beta (Trypanosoma cruzi) (UniProt O96673); assay: Trypanosoma cruzi proteasome chymotrypsin-like activity (TcProtChymo) assay.; further: in the data most compounds retested in dose-response had high values; type: functional; settings: 9.37 µM
T3 sequence (whole entry): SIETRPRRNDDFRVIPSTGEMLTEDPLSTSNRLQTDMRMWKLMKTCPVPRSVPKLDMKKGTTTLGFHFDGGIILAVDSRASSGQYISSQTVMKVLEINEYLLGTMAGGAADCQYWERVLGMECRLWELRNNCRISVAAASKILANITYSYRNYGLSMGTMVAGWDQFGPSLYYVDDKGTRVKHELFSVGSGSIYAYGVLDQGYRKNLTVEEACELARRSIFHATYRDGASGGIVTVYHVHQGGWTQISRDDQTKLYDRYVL

Homo sapiens = organism: Homo sapiens; assay: To identify inhibition of the IFN signalling (Jak-Stat) pathway via expression of an eGFP reporter gene under the control of an IFN-stimulated response element (ISRE) containing MxA promoter.; type: functional; settings: 30 µM
[6] = target: T4, Tyrosyl-tRNA synthetase, putative (Trypanosoma cruzi (strain CL Brener)) (UniProt Q4DSP6); assay: Trypanosoma cruzi tyrosyl tRNA synthetase (TcYRS) _High Tyrosine SOP; type: functional; settings: 30 µM; further: in the data most compounds retested in dose-response had high values
T4 sequence (whole entry): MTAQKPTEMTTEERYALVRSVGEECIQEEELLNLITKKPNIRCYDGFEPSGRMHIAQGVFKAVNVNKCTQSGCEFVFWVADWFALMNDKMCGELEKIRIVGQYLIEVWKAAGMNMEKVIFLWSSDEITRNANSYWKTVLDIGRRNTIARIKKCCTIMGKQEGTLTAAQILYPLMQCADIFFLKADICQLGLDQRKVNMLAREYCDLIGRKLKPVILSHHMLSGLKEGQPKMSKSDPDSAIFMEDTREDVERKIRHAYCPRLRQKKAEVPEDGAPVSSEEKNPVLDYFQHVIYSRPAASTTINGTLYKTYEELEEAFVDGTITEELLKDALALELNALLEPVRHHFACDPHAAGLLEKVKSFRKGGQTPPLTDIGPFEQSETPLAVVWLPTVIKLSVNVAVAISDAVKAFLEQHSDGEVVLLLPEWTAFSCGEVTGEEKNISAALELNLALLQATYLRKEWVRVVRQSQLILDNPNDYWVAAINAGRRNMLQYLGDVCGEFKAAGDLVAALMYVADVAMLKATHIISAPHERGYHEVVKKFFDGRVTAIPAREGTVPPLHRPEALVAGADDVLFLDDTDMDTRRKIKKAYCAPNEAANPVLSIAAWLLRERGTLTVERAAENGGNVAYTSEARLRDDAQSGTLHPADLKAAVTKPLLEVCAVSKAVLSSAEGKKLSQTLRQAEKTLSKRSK

[7] = target: T4, Tyrosyl-tRNA synthetase, putative (Trypanosoma cruzi (strain CL Brener)); assay: Trypanosoma cruzi tyrosyl tRNA synthetase (TcYRS) SOP; type: functional; settings: 30 µM
[8] = target: Chromo domain-containing protein 1 (Saccharomyces cerevisiae (strain ATCC 204508 / S288c) (Baker's yeast)) (UniProt P32657); assay: ScCHD-1 Enzyme Inhibition Assay; type: functional; settings: 30 µM; further: in the data most compounds retested in dose-response had high values
Sequence of Chromo domain-containing protein 1 (Saccharomyces cerevisiae (strain ATCC 204508 / S288c) (Baker's yeast)) (P32657 whole entry, the tested form may be a part): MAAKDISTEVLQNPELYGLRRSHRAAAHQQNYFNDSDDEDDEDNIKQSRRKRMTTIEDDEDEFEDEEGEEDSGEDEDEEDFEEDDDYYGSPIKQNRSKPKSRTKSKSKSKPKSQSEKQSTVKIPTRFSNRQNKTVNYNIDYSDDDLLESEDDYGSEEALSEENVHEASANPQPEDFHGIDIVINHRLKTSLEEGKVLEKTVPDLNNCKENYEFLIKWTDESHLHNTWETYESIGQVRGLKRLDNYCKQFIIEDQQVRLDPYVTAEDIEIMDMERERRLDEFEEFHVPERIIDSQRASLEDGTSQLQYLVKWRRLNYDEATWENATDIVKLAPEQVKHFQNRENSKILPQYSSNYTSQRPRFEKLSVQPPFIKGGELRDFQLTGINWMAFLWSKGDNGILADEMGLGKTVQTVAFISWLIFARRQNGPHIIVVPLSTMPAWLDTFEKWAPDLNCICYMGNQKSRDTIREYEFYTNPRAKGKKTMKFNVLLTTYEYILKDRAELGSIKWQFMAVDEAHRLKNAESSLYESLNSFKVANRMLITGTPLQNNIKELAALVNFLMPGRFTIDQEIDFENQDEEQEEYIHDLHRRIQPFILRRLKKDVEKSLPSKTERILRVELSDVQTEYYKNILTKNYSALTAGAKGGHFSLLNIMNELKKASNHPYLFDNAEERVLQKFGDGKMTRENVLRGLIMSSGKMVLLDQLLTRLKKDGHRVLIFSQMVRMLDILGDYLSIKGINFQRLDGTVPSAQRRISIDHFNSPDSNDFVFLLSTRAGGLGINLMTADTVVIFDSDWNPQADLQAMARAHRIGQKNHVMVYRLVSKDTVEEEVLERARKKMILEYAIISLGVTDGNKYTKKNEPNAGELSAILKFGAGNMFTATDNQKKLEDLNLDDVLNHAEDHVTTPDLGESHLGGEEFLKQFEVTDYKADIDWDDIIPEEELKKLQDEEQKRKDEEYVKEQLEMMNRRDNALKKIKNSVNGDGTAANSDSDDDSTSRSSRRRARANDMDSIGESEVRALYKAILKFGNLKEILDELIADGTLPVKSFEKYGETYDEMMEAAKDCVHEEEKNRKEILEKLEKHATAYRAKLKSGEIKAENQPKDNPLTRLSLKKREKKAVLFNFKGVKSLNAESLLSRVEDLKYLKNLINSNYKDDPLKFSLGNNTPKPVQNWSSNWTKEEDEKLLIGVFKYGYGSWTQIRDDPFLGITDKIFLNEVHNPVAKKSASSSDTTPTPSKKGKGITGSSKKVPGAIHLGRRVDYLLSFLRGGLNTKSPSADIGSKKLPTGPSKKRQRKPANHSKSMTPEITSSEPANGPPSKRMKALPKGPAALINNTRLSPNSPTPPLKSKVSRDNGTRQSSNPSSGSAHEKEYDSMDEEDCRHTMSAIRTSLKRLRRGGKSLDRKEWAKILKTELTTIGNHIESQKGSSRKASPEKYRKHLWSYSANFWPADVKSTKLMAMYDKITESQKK

Sequence of Protein translocase subunit SecA (Escherichia coli (strain K12)) (P10408 whole entry): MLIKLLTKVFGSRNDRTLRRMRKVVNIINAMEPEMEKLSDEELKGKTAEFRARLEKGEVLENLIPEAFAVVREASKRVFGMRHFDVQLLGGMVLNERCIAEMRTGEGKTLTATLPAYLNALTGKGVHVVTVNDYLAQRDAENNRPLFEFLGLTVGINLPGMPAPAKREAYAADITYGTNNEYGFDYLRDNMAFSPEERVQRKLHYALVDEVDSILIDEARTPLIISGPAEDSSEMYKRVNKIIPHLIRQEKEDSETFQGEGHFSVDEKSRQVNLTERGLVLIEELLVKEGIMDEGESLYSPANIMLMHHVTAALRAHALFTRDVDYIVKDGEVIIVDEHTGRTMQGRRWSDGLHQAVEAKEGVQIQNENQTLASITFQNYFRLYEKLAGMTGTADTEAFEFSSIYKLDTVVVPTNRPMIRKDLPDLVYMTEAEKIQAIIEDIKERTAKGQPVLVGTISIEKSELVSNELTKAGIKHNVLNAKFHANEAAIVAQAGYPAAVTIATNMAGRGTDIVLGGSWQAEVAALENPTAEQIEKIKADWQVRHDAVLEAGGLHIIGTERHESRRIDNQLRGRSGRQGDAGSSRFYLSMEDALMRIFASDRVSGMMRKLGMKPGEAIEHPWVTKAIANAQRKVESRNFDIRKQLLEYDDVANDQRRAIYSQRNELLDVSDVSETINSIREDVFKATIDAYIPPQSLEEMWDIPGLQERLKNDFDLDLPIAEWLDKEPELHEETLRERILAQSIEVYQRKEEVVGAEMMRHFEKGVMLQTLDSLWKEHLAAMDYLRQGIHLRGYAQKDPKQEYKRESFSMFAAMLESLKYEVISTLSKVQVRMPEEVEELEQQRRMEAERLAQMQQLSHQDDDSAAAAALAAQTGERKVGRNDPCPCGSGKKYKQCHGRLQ

| SMILES | Percent Effect [1] | Percent Effect [2] | Percent Effect [3] | Percent Effect (Trypanosoma cruzi) | Percent Effect [4] | Percent Effect [5] | Percent Effect (Homo sapiens) | Percent Effect [6] | Percent Effect [7] | Percent Effect [8] |
| --- | --- | --- | --- | --- | --- | --- | --- | --- | --- | --- |
| Cc1cnn(CC2CN(CC(=O)N3CCc4ccccc43)CCO2)c1 (stereo not given) | -4.43% | 8% | 4.38% | -0.803% | 3.55% | 3.48% | 6.22% | 4.74% | -5.13% | -9.1% |
| COc1ccc(CN2CCC3(CC2)NC(=O)CC3c2ccncc2)cc1 (stereo not given) | -7.89% | -6.49% | 3.29% | -2.43% | -4.05% | 9.27% | 5.38% | -0.526% | 2.56% | -1.91% |
| O=C(c1cccs1)N1CC[C@H](O)[C@@H]1Cc1ccccc1 | -8.07% | 9.09% | 8.03% | -0.563% | 0.457% | 0.601% | 23.5% | 0.966% | 7.5% | -9.97% |
| COc1cccc(CN2CCC3(CCN(C(=O)[C@H]4CCCO4)CC3)C2)c1 | -2.54% | 22.1% | -5.6% | 0.188% | 0% | 12.6% | -14.8% | 10.6% | -2.5% | -10.4% |
| c1ccc(CNC2CCc3ncnn3C2)nc1 (stereo not given) | 0.311% | 12.8% | -14.6% | -4.98% | 1.23% | 21.1% | 30.1% | 9.09% | 20.5% | -2.61% |
| CC(C)(C)c1nnc(CN2CCn3c(nnc3C3CC3)C2)o1 | -1.7% | -2.67% | 0.00454% | -2.21% | 0.444% | 3.14% | 13.2% | 0.526% | 2.56% | 9.52% |
| O=C1NCC2(CCCN(Cc3ccc(Cl)s3)C2)Oc2ccccc21 (stereo not given) | -1.75% | 20% | 4.75% | 1.18% | -1.33% | 10.3% | 12.7% | 4.23% | 20% | -28.8% |
| CN(C)c1ccc(C(=O)NCC2(c3ccccc3)CCOCC2)cc1 | -0.155% | 22.7% | -5.97% | 1.38% | -2.21% | 15.4% | 9.64% | 0% | 15% | -24.2% |
| Cc1ccc(NC2CCN(C(=O)c3cnc(C)s3)CC2)nn1 | -3.62% | 10.7% | -0.486% | -3.01% | 0.887% | -0.594% | 15.9% | 5.79% | 12.8% | -6.74% |
